# Experimental data taken from PubChem BioAssay AID602429 (Sanford-Burnham Center for Chemical Genomics, 2012).
# Out of some 360,000 compounds screened, about 1,200 (0.33%) were called active. The entries come from a sample that favours actives as a whole. Values without a mark were called inactive. Cut-off read from the data, not from the text of the source: active = inhibition above about 37%; inactive = the rest.
# Biological target: Small ubiquitin-related modifier 1 (Homo sapiens) (UniProt P63165)
# Test: SUMO1 binding to interaction partners, disruption – biochemical, uHTS, primary screen (AID 602429)
# Conditions: SUMO1 binding to a labelled peptide, TR-FRET, 1 h; at 20 µM; hits give high values
# Small ubiquitin-related modifier 1 (Homo sapiens), sequence (P63165 whole entry, looked up): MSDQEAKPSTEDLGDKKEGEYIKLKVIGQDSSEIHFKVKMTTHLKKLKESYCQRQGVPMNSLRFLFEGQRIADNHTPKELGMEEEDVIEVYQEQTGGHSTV
row,SMILES,inhibition
1,Cc1nc(-c2ccccc2)sc1-c1nc(-c2ccccc2)ncc1S(=O)(=O)c1ccccc1,56.4% (active)
2,COc1cc(C2C(C(=O)Nc3ccccc3OC)=C(C)Nc3ncnn32)ccc1O (stereo not given),-0.861%
3,CC(=O)NN=C(C)c1ccc(NC(=O)C2CC2)cc1,-0.643%
4,O=C(NNC(=O)c1ccc(-c2ccccc2)cc1)Nc1ccccc1,2.2%
5,CC(=O)Nc1cc(-c2ccc(N3CCN(C)CC3)cc2)cn2c(-c3ccc(F)cc3)cnc12,-43.3%
6,Cc1cc(S(=O)(=O)c2cc3ccc(O)c(C)c3oc2=O)ccc1F,-12.4%
7,CCc1nc2ccc(C(=O)N(C)Cc3ccco3)cn2c1N(C)C(=O)Cc1ccccc1,3.29%
8,C=CC(=O)Nc1ccc(Nc2ccnc(Nc3ccc(N4CCN(C)CC4)cc3)n2)cc1,88.3% (active)
9,CN(C(=O)COC(=O)c1cc(=O)[nH]c2ccccc12)C1CCCCC1,-17.9%
10,O=S(=O)(c1ccccc1)N1CN(Cc2ccc(F)cc2)c2nc3ccccc3nc21,-3.38%
11,COc1cccc2c1C(=O)c1c(O)c3c(c(O)c1C2=O)CC(O)(C(C)=NNC(=O)c1ccc(Cl)c(Cl)c1)CC3OC1CC(N)C(O)C(C)O1 (stereo not given),111% (active)
12,CCCc1cc(=S)n2c([nH]c3ccccc32)c1C#N,45.4% (active)
13,Nc1nc(Sc2ncccc2[N+](=O)[O-])n[nH]1,-26.7%
14,O=C(O)c1ccccc1-c1ccccc1C(=O)Nc1ccccc1Br,-0.773%
15,COc1ccc(NC(=O)CSc2nnnn2-c2cccc(OC)c2)cc1,-3.25%
16,O=c1c2cc([N+](=O)[O-])ccc2nc2n1CCC2,-38.3%
17,OCCc1ccc(NCCc2ccco2)cc1,4%
18,O=C(COc1coc(CN2CCN(c3ccccc3)CC2)cc1=O)Nc1ccccc1F,0.279%
19,CCCc1nc(-c2cc3cc(C)ccc3[nH]c2=O)no1,-3.17%
20,CCOc1ccc(C(=O)Nc2cccc(SC)c2)cc1,-1.79%

row,SMILES,inhibition
1,CCCCn1c(N)c(N(CC(C)C)C(=O)C2CSC3(C)CCC(=O)N23)c(=O)[nH]c1=O (stereo not given),2.07%
2,Oc1c(Cl)cc(Cl)c(Cl)c1Cc1c(O)c(Cl)cc(Cl)c1Cl,68.6% (active)
3,COc1ccc(C(=O)N/N=C(\C)CC(=O)Nc2ccc(Cl)cn2)cc1,-4.09%
4,O=[N+]([O-])c1cc(Cl)cc(/C=N/NC(=S)Nc2cc(S(=O)(=O)N3CCOCC3)ccc2Cl)c1O,36.3% (active)
5,CCC(C)N1C(=O)S/C(=C/c2ccc(Sc3nc4ccccc4[nH]3)o2)C1=O (stereo not given),-5.85%
6,O=C(Nc1nnc(SCc2c(Cl)cccc2Cl)s1)C1CCCO1 (stereo not given),4.7%
7,COc1ccccc1NC(=O)C1=C(C)Nc2nnnn2C1c1cccc(Br)c1 (stereo not given),43.5% (active)
8,COc1c(F)c(F)c(-c2csc(N)n2)c(F)c1F,-2.44%
9,CCCNC(=O)C1(C)CCN(C(=O)c2cc(F)ccc2C)C1 (stereo not given),-2.78%
10,COCCNC(=O)Cn1cc2c(n1)CCCCC2,42.7% (active)
11,COc1ccc(C(=O)NC2(C(F)(F)F)NC(=O)N(CCCc3ccccc3)C2=O)c(OC)c1OC (stereo not given),7.81%
12,COc1ccc(-n2c(SCC(=O)NCc3cccs3)nnc2-c2ccoc2C)cc1,-0.51%
13,Cc1ccccc1S(=O)(=O)Cc1ccc(C(=O)NCCN2CCCCC2C)o1 (stereo not given),-2.78%
14,COc1ccc(OCc2nnc3n2N=C(c2ccccc2)C(CC(=O)O)S3)cc1 (stereo not given),10.5%
15,Cc1nc2ccccc2c(C)c1C(=O)c1ccc(F)cc1,-0.636%
16,CSCC[C@H](NC(=O)NC1CCCC1)C(=O)O,2.79%
17,CCN(CC)S(=O)(=O)N1CCC(C(=O)NC(C)CCc2ccccc2)CC1 (stereo not given),-0.482%
18,O=C(Cn1cc2c(n1)CCCCC2)NCCN1CCOCC1,-0.24%
19,CC(=O)Nc1ccc(NC(=O)CSc2nnc(C3CC3)n2-c2ccccc2)cc1,3.94%
20,CC/C=C/C(=O)N1CC2(CC(c3cccc(NC(=O)CC)c3)=NO2)C[C@H]1C(N)=O (stereo not given in full),0.0237%

row,SMILES,inhibition
1,Cc1cc(OCCCC(=O)Nc2cc(S(=O)(=O)N3CCOCC3)ccc2N2CCOCC2)ccc1Cl,-3.23%
2,Cn1c(=O)c2cc(S(=O)(=O)NCCC(=O)Nc3ccc(F)cc3F)ccc2n(C)c1=O,-1.62%
3,CCOC(=O)c1c(-c2cccc(N)c2)cn2ccccc12,-5.65%
4,O=C(CNC(=O)[C@@H]1Cc2ccccc2CN1)NC1CCCCC1,3.02%
5,Fc1cc(Br)ccc1NC(=S)Nc1cccnc1,-2.62%
6,O=C(O)c1ccccc1OCc1ccccc1Cl,1.06%
7,COc1ccc(CCNc2nc3ccc(C)cc3n3cnnc23)cc1OC,2.61%
8,O=C(Nc1ccccc1C(=O)NCCCn1ccnc1)c1ccc(Cl)cc1Cl,-2.3%
9,Cc1ccc(S(=O)(=O)NCCSC(C)(C)C)cc1,2.52%
10,O=C(c1cccs1)N1CCC(c2nc3ccccc3s2)CC1,-0.383%
11,CN(C(=O)COC(=O)c1cc(-c2ccco2)nc2ccccc12)C1CCS(=O)(=O)C1 (stereo not given),105% (active)
12,CCC(C)CCN1CCN=C1N(C)C (stereo not given),1.08%
13,Cc1ccc(C(=O)O)cc1-c1ccc(/C=C2\SC(=O)N(CC(=O)Nc3ccc4c(c3)OCO4)C2=O)o1,106% (active)
14,Cc1cc(C)c2nc(NC(=O)C3CCCO3)sc2c1 (stereo not given),-1.66%
15,O=C(CSc1nc(C2CC2)nc2ccccc12)Nc1ccc2c(c1)OCCO2,-1.95%
16,COc1cccc(CC(=O)N2CCCC(CCC(=O)N3CCN(c4ccccn4)CC3)C2)c1 (stereo not given),-2.38%
17,CCc1nn(CC(=O)N2CCN(c3cc(C)ccc3C)CC2)c(=O)c2cc3occc3n12,2.09%
18,O=C(Nc1cccnc1)c1cc2cc(Br)ccc2oc1=O,79% (active)
19,O=C(c1cc(-c2ccco2)nc2ccccc12)N(Cc1nnc(-c2ccc(Cl)cc2)o1)C1CC1,5.63%
20,CCN(CC)CCCNC(=O)c1cn(C)c2ccc(S(=O)(=O)N(C)C3CCCCC3)cc2c1=O,5.63%
